Test results as given in the supplement of paper PMC7724964.

T1: PUF60 460-559 RRM_3 (domain begin residue: 460, domain end residue: 559), Q9UHX1
T1 chain: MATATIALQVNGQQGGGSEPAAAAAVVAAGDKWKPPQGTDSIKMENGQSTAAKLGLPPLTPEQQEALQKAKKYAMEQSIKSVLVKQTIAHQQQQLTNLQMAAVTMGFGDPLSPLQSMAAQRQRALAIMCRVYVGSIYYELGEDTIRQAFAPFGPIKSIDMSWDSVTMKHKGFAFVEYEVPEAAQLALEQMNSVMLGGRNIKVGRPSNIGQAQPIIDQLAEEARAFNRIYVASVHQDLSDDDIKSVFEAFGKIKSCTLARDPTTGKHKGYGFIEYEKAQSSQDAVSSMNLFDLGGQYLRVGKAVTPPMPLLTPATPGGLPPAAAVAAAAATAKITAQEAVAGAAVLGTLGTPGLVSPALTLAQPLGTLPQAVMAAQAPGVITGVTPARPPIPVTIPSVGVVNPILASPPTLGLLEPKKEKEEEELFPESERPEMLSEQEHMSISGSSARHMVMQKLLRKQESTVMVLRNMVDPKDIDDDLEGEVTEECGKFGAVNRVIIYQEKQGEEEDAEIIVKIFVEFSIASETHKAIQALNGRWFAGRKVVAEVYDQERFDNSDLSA

T2: PPARG 233-505 Hormone_recep (domain begin residue: 233, domain end residue: 505), P37231
T2 chain: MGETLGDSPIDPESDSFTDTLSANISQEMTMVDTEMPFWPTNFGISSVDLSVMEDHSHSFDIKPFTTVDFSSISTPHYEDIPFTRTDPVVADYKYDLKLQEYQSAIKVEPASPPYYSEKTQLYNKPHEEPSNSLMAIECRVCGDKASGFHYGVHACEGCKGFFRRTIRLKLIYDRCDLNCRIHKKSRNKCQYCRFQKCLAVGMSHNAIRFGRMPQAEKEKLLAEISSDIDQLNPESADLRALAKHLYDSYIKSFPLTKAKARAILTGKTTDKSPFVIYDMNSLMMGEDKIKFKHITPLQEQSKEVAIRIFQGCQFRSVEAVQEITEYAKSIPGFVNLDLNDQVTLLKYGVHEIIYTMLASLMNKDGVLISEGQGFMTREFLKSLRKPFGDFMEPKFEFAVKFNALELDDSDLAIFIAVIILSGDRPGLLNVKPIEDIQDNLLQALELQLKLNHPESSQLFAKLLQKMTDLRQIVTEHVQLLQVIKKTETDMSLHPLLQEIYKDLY

T3: PLEK 120-231 DEP (domain begin residue: 120, domain end residue: 231), P08567
T3 chain: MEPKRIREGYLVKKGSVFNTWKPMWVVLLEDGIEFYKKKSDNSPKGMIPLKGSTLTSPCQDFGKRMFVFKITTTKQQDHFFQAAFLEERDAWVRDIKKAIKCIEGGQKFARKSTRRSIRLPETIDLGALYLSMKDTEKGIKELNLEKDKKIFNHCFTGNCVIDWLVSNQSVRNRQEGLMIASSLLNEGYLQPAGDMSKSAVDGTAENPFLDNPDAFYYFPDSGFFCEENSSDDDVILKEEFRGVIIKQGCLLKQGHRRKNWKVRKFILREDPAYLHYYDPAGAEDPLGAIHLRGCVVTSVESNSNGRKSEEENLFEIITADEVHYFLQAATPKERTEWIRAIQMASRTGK

T4: RALA 11-183 Ras (domain begin residue: 11, domain end residue: 183), P11233
T4 chain: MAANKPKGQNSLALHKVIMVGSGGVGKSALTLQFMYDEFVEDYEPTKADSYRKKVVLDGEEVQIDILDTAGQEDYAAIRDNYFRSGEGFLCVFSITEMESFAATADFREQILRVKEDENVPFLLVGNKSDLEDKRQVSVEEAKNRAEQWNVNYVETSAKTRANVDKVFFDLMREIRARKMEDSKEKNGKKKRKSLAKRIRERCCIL

T5: PPWD1 486-646 Pro_isomerase (domain begin residue: 486, domain end residue: 646), Q96BP3
T5 chain: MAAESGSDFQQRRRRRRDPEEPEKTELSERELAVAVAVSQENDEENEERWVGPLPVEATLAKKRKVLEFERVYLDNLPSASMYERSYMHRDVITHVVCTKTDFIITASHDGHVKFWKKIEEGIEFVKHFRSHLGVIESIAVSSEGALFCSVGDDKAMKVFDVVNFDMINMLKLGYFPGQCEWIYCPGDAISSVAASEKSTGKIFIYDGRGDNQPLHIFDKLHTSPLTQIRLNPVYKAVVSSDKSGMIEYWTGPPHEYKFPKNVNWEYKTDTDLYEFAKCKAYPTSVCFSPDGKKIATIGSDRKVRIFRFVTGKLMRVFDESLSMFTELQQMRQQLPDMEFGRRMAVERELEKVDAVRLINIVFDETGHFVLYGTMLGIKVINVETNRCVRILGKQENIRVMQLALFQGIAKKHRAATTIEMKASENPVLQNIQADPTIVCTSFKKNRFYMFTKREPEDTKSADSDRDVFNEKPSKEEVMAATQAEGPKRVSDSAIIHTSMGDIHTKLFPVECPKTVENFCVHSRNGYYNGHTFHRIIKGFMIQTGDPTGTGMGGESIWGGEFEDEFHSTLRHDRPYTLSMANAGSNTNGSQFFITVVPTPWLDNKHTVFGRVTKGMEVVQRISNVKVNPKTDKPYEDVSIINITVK

T6: RAB5A 15-188 Ras (domain begin residue: 15, domain end residue: 188), P20339
T6 chain: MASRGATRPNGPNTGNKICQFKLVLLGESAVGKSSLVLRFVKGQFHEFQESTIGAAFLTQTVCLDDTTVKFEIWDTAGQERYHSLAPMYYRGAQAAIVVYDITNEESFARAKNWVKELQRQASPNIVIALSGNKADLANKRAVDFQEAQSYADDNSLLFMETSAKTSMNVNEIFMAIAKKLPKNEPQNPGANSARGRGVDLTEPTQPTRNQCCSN


Target: T1, PUF60 460-559 RRM_3 (domain begin …
Test: phage ELISA signal ratio (GST-PRM binding over GST background); higher = stronger binding of peptide-phage to the PRM
Outline: (§1)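 Each value is the phage ELISA signal on the glutathione S-transferase (GST)-domain fusion divided by the signal on GST alone. Human peptide recognition domains were expressed in 96-well plates, fused to the C-terminus of GST, and selected against an M13 phage library carrying randomized, cysteine-free, glycine-flanked hexadecapeptides on the gene-8 major coat protein. After five selection rounds, approximately 48 individual clones from rounds 4 and 5 were tested by phage ELISA, and positive clones were sequenced.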

Row | Binder | phage ELISA signal ratio
1 | TQGKWDMQPTDMHYLS | 13.2
2 | MNWGEMWDVRDDQVMV | 7.64
3 | SRWDQQPGQWIKLSEN | 12
4 | WSSKWDVIDKDYGIMH | 7.28
5 | NKWDMEHWDTEYRSPV | 4.03

Each binder was assayed against PPIE 138-301 Pro_isomerase (domain begin residue: 138, domain end residue: 301), Q9UNP9 in the same assay as above.
Outline: as §1

Chain of PPIE 138-301 Pro_isomerase (domain begin residue: 138, domain end residue: 301), Q9UNP9 (Q9UNP9 whole entry): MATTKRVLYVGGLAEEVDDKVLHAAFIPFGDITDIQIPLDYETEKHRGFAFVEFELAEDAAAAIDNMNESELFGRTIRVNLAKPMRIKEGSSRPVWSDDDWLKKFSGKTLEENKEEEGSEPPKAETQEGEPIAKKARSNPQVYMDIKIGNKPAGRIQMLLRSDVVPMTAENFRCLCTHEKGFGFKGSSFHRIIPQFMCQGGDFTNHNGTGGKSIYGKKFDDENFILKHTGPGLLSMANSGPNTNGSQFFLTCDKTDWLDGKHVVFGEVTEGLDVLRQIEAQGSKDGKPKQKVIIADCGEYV

Row | Binder | phage ELISA signal ratio
6 | PLMMPPEPHWVVNLGI | 10.5
7 | HEMFGPQEQSQHMMEW | 4.73
8 | PMTWEMWQIDSAQQTV | 8.08
9 | ENHVPWVPEARWTTPQ | 7.51
10 | SDVYGPHAHPVHYQDE | 8.93
11 | ESWGPMEQHSYTEQTE | 5.43
12 | VYDFIGPQPQTNMASI | 21.8
13 | EPTFGPQPQVFFSTNP | 17

These binders were tested against PLEK2 123-229 DEP (domain begin residue: 123, domain end residue: 229) in the same assay as above.
Outline: as §1

Row | Binder | phage ELISA signal ratio
14 | WNWENVWGLDQTHPLW | 3.15
15 | PDFWWQQQMADIMQWR | 21.4
16 | YLTWWYDPDHPDWATV | 6.35
17 | WNWENVWWLDQTHPLW | 10.1
18 | EIEPWWWDPHHENWAM | 7.12
19 | EFEMDFWEMWNAWLSQ | 14.9

These binders were tested against RANBP1 39-170 Ran_BP1 (domain begin residue: 39, domain end residue: 170), P43487 in the same assay as above.
Outline: as §1

Chain of RANBP1 39-170 Ran_BP1 (domain begin residue: 39, domain end residue: 170), P43487 (P43487 whole entry): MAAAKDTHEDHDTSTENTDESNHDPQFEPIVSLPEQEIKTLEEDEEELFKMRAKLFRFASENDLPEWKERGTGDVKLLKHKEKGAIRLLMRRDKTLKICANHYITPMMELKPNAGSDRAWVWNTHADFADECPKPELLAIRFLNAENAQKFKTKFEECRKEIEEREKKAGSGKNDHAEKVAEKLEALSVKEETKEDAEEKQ

Row | Binder | phage ELISA signal ratio
20 | WRMELPVQNHMEVMDL | 6.12
21 | WELALPAEHHEHYWSN | 4.36
22 | WLVPLPWEETWQNMSL | 5.79
23 | WDMTLPVLTNHELAYL | 9.02
24 | WEHLYPWMIPLPGTGV | 6.24
25 | YGMRLPEASQMETWFL | 6.18
26 | VSDMRGVPDSFMDVWD | 5.06
27 | GTEWWQQMALPPDVVV | 7.62
28 | WDVALPQEIVWELADK | 7.66

What follows are binders tested against PLEK2 238-353 PH (domain begin residue: 238, domain end residue: 353) in the same assay as above.
Outline: as §1

Row | Binder | phage ELISA signal ratio
29 | WEDWTYWNDHLHLSPE | 8.15
30 | DQVLKWNEHWHEWLQA | 26.3
31 | DINVTSDMNQHWMQWS | 33.1
32 | DGKHWADFYSAFPMLA | 31.8
33 | LNDHWVAWHLMKNEIQ | 14.3
34 | MHSELNWWEAMQWDSW | 4.7
35 | GPEMWNLHWQDWYNEV | 28.3
36 | MSGITDWWENPAYWSW | 3.86
37 | QNDGMDKAWVFWHEPT | 20.8
38 | DHWDAFYTWQKQNYLD | 36.8
39 | DFNAHWLEWHAQHVAL | 28.5
40 | TLTATDWWEEWNWGEN | 20.9
41 | SIKHWEQFYASQPPQI | 16.2
42 | EDVELLNKHWYDWAQV | 25
43 | MNEHWTEWYWQSQNFV | 20.4

Target: T2, PPARG 233-505 Hormone_recep (domain …
Test: as above
Outline: as §1

Row | Binder | phage ELISA signal ratio
44 | MNHAQIQSPLLWSLLW | 11.6
45 | QDLESWWWSEHLSNIM | 14.3
46 | AEEHSMSLMSLLLAPS | 5.77
47 | LHPMLTDMLAPNHMEV | 18.6
48 | PESWWESWMMDHEWGS | 24.5
49 | PSEDVSWWWQQHLMDI | 17.6

Target: T3, PLEK 120-231 DEP (domain begin residue: …
Test: as above
Outline: as §1

Row | Binder | phage ELISA signal ratio
50 | FDQLMHEAYTQWQSQQ | 31.5
51 | RPDIMERLQQLMVWHG | 4.13
52 | WFDEGMWEVINQYNSL | 21.9
53 | LQTYDWWADVMDHVLN | 4.42

Target: T4, RALA 11-183 Ras (domain begin residue: …
Test: as above
Outline: as §1

Row | Binder | phage ELISA signal ratio
54 | LYQEVFEYQGWLCMDL | 32.5
55 | LTHEQMLWQLMDALSE | 19.4

Target: T5, PPWD1 486-646 Pro_isomerase (domain …
Test: as above
Outline: as §1

Row | Binder | phage ELISA signal ratio
56 | AVSWGPQWHDFQWALM | 8.34

Target: T6, RAB5A 15-188 Ras (domain begin residue: …
Test: as above
Outline: as §1

Row | Binder | phage ELISA signal ratio
57 | WDLAEWEMIWQDYMNH | 5.62
